In PubChem BioAssay AID504357 (The Scripps Research Institute Molecular Screening Center, 2011):
Hit rate of the full screen: of about 340,000 compounds, about 700 (0.21%) were called active. This is one part of a sample in which actives are shown more often than they occur. Cut-off read from the data, not from the text of the source: active = inhibition above about 22% (passing the limit was not always enough); inactive = the rest.

target: Mu-type opioid receptor (Homo sapiens) + Delta-type opioid receptor (Homo sapiens) (UniProt P35372+P41143); assay: inverse agonists of MOR-DOR heterodimerization, primary screen, cell-based, luminescence (AID 504357); settings: cell-based MOR-DOR heterodimer luminescence, inverse agonism; at 9.3 µM; hits give high values;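 note: 0% = cells with DMSO and 100% = wells without cells with DMSO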
Sequence (P35372 whole entry, looked up): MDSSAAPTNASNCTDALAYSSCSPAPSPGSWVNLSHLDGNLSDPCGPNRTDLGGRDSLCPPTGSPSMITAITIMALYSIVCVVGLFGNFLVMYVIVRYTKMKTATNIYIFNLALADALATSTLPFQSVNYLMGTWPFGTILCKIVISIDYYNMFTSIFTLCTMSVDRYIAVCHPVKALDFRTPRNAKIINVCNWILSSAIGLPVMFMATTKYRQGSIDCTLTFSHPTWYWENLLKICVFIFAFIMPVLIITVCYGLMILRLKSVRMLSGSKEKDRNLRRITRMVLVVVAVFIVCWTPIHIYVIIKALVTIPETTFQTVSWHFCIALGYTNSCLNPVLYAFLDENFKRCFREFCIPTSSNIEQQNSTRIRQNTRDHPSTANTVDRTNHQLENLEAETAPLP
Sequence (P41143 whole entry, looked up): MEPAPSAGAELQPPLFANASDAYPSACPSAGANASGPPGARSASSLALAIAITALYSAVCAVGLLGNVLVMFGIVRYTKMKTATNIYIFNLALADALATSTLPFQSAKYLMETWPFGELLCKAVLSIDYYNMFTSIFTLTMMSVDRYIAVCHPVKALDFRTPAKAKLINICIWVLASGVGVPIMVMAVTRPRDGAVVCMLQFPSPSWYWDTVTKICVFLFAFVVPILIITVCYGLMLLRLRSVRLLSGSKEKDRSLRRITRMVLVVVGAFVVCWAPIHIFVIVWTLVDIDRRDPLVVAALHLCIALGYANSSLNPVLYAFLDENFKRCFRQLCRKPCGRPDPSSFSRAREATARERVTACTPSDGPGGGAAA

inhibition, inactive:
CSc1ccccc1C(=O)OCC(=O)N1CCN(C(C)=O)CC1 12.6%
Cc1ccc(NC(=O)c2cccs2)cc1S(=O)(=O)N(C)C 0.25%
O=C(Cc1c(Cl)cccc1Cl)NC1CC1 1.58%
COc1cc2sc(C)nc2cc1C -8.04%
CC(C)(C)SCCSC1=CC(=O)CC(c2ccccc2)C1 (centres undefined) -50%
CC(=O)N1c2ccc(S(=O)(=O)N3CCCC(C(=O)Nc4ccc(C)cc4C)C3)cc2CC1C (centres undefined) -10.6%
O=C(O)C(=Cc1ccccc1[N+](=O)[O-])c1ccccc1 9.45%
COc1cc(C2C(N3C(=O)c4ccccc4C3=O)C(=O)N2c2ccc(C)c(C)c2)cc(OC)c1OC (centres undefined) 8.56%
O=C(NCCN1CCOCC1)/C(=C/c1ccc(F)cc1)NC(=O)c1ccccc1 18.7%
O=C1N=C(N2CCOCC2)CS1 0.02%
Cc1cccc(CC2(O)C(=O)Nc3ccccc32)n1 (centres undefined) 15.9%
NS(=O)(=O)c1ccc(N=Nc2c(O)[nH]c3ccc(Br)cc23)cc1 16.9%
COC(=O)CSc1nc2c(c(C3CC=CCC3)c1C#N)CCC2 (centres undefined) 0.33%
Cc1ccc(Cc2nnc(SCC(=O)Nc3ccc(C)cc3C)[nH]c2=O)cc1 -25.8%
Cn1c(=S)sc2ccc3ccccc3c21 -28.3%
CC(=O)Nc1ccc(S(=O)(=O)N2CCN(c3ccc([N+](=O)[O-])c(NCCN4CCOCC4)c3)CC2)cc1 4.65%
Cc1ccsc1C(=O)NCCc1ccco1 7.66%
N#C/C(=C/c1ccc(Cl)cc1)NC(=O)c1ccccc1 -2.56%
COC(=O)Cc1ccc(NC(=S)NCc2ccccc2)cc1 5.98%
Cc1cc(C)cc(NC(=O)C2CCCN2S(=O)(=O)c2cccc3cccnc23)c1 (centres undefined) 7.78%
Cc1cccc(-n2c(Cc3cc(=O)[nH]c(=O)[nH]3)nnc2SCC(=O)Nc2cccc(C(F)(F)F)c2)c1 -3.78%
O=C1NC(=O)C(CCc2ccccc2)(c2ccccc2)N1 (centres undefined) 16.3%
Cc1cc(O)c(C2(O)C(=O)Nc3ccccc32)cc1C (centres undefined) 10.4%
O=C(CC(=O)c1cccnc1)c1ccccc1 13.2%
CC(C)CCSc1ncnc2c1oc1nc3c(cc12)COC(C)(C)C3 5.61%
Cc1cc(Cl)c2oc(C(=O)N(C)C(C)c3ccccn3)c(C)c2c1 (centres undefined) -14%
Cc1ccc(Nc2nnc(SC(C)C(=O)NC3CC3)s2)cc1 (centres undefined) 5.95%
Cc1ccc(NC(=O)CN2CCCCC2)c2c1CC(C)(C)O2 -2.22%
O=C(O)CCN1C(=O)CC2(CCCCC2)C1=O 14.8%
COc1ccccc1C(=O)NC(=O)COC(=O)c1ccco1 3.92%
Cc1nc2c(-c3ccc(F)cc3)c(C)nn2c(C)c1CCC(=O)N1CCN(c2ccccn2)CC1 8.06%
COc1cc(C(=O)OCC(=O)N(CC(C)C)C2CCS(=O)(=O)C2)ccc1OCC(C)C (centres undefined) 12.3%
CCc1c(Nc2ccccc2C)nc(N)[nH]c1=O 0.05%
Cc1cc(C)c(S(=O)(=O)n2cc(C(C)C(N)C(=O)O)c3ccccc32)c(C)c1 (centres undefined) 8.06%
O=C(CN1C(=O)C2C3C=CC(C3)C2C1=O)NCC1COc2ccccc2O1 (centres undefined) -16.6%
O=S(=O)(c1ccc(Br)c2ccccc12)N1CCOCC1 15.2%
CCOCCCNC(=O)C(NC(=O)Cc1c[nH]c2ccccc12)c1ccc(OC)cc1 (centres undefined) 12.1%
C/C(O)=C\c1nc(=O)c2c(C)cc(C)nc2n1-c1ccccc1 -10.5%
Cc1cccc(C2c3[nH]c4ccccc4c3CCN2C(=O)c2cc(-c3cccn3C)n[nH]2)n1 (centres undefined) -17.1%
COC(=O)C1(CCSC)NC(c2ccc(OC)cc2OC)C2C(=O)N(c3cccc(C(C)=O)c3)C(=O)C21 (centres undefined) 15.3%
CC(=O)c1ccc(NC(=O)CCc2nnc3ccc(NCc4ccco4)nn23)cc1 18.1%
CCCNC(=O)CCn1cc(-c2ccc(OC)cc2)nc1CCN 7.6%
O=C(COc1ccccc1)Nc1ccc(F)cc1 7.72%
CCOC(=O)c1c(-n2cnnn2)sc(C)c1C 18.6%
O=C1C(Cc2ccc(O)cc2)NC(=S)N1Cc1ccccc1 (centres undefined) 17.3%
Cc1cc(Cl)c(S(=O)(=O)NCc2cccnc2)cc1OCC(N)=O 11.2%
CC(C)c1ccc(S(=O)(=O)N2CCN(C(=O)c3ccc(N4CCCC4)c([N+](=O)[O-])c3)CC2)cc1 19.3%
CC(c1cccnc1)N(CCN(C)C)C(=O)Nc1ccc(Cl)c(Cl)c1 (centres undefined) -197%
COc1ccc(CC(=O)OC(C)C(=O)Nc2ccc(S(N)(=O)=O)cc2)cc1 (centres undefined) 6.12%
CN(C(=O)CCn1c(=S)oc2ccccc21)C1CCCCC1 10.3%
CN(C)/C=C1\C=C(c2ccccc2)OC1=O 5.39%
O=C(O)c1ccc(S(=O)(=O)N2CCOCC2)o1 -0.55%
O=S(=O)(c1ccc(Br)cc1)n1ccc2ccccc21 -60.1%

inhibition, active:
CN(c1ccccc1)S(=O)(=O)c1ccc(NC(=O)COc2ccccc2)cc1 31.1%
CC(C)OC(=O)CN1C(=O)C(=O)c2ccccc21 96.4%
O=C1C(=O)N(c2ccccc2)c2ccccc21 47.8%
Cc1cccc(N=Nc2c(O)[nH]c3ccc(F)cc23)c1 33%
CN(O)C(=S)c1ccccc1 41.1%
O=[N+]([O-])/C=C/c1ccc2c(ccn2Cc2ccccc2)c1 38.9%
